Assay outcomes as filed in PubChem.
ClpP mod: qHTS Assay for Activators of ClpP. ATP-dependent Clp protease proteolytic subunit (Bacillus subtilis (strain 168)), P80244. purified B. subtilis ClpP, FRET peptide cleavage, 20 min. actives 1.9% (n = 340,000). Potency, µM (titrated, usually from 57.5 µM), for the others: at the top dose activity change, negative = active. AID 651965, 2013; active = well fitted falling curve with a large enough effect; inconclusive = small, poorly fitted or top-dose-only effect; inactive = no such curve, though single readings can be large or run the other way; also: the source files actives as falling curves though it sought activators and does not explain the sign; nearly all actives have a fitted effect of over 65% in size
Target sequence (P80244 whole entry, looked up): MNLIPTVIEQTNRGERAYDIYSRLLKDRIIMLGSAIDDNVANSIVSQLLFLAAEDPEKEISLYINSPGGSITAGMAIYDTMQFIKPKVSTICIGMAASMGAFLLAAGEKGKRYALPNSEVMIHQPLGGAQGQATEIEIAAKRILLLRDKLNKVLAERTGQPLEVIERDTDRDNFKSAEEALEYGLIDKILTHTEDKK
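ClpP 10 microg/mL final, pH 8 Tris/KCl buffer with BSA, glycerol, Tween-20; compound pinned in; FRET-FV substrate; RT 20 min; Ex320/Em430; ΔFRET vs ADEP 5.8 microM, DMSO, no enzyme.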
TDP1 cell CPT: qHTS for Inhibitors of human tyrosyl-DNA phosphodiesterase 1 (TDP1): qHTS in cells in presence of CPT | AID 686979, 2013 | actives 12% (n = 420,000) | Potency, µM (series often up to 46.2 µM), for inactives: top-dose activity change, negative = growth inhibition, hits mostly inhibitors | chicken DT40 Tdp1-/-;hTDP1 cells + 20 nM CPT, ATP luminescence, 48 h; also: % is scaled to controls: 0 for no effect and ±100 for the full control effect; nearly all actives have a fitted effect of over 55% in size
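Chicken DT40 Tdp1-/- cells stably complemented with human TDP1 were seeded at 400 cells/well in medium containing 20 nM camptothecin, exposed to pin-transferred compounds, and grown at 37 °C for at least 48 hr. Viability was read as ATP luminescence.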
TDP1 cell noCPT: qHTS for Inhibitors of human tyrosyl-DNA phosphodiesterase 1 (TDP1): qHTS in cells in absence of CPT | DT40 Tdp1-/- hTDP1 cells, no CPT, ATP luminescence, 48 h | actives 15% (n = 420,000) | Potency, µM (highest dose often 46.2 µM), inactives show at the highest dose activity change, negative = growth inhibition, hits mostly inhibitors | AID 686978, 2013; also: % is scaled to controls: 0 for no effect and ±100 for the full control effect; nearly all actives have a fitted effect of over 55% in size
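Seeded 400 DT40-hTDP1 cells/well (vehicle DMSO, no 20 nM CPT); pinned compounds; ≥48 hr at 37 °C; CellTiter-Glo luminescence as viability measure.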
TDP1 block: qHTS Assay for Inhibitors of Tyrosyl-DNA Phosphodiesterase (TDP1); Tyrosyl-DNA phosphodiesterase 1 (Homo sapiens), Q9NUW8; Potency, µM (doses to about 130 µM), inactives show at the top dose activity change, negative = inhibition, most hits filed as inhibitors; actives 0.28% (n = 350,000); recombinant TDP1, AlphaScreen DNA substrate cleavage; also: % is scaled to controls: 0 for no effect and ±100 for the full control effect; nearly all actives have a fitted effect of over 40% in size
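Compounds were preincubated with Tdp1 (1 nM final) for 15 min at room temperature before substrate (15 nM final) started a 5 min reaction; beads (10 ug/ml final) were then added for 10 min before AlphaScreen detection.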
Numbers without * were called inactive; [ ] = dose if it differs, or a comment. The list is not random: actives were taken first. Their share in the collection is about 17%. Unless noted, calls follow the shape of the dose curve; as a rule, active = well fitted curve in the direction sought with a large enough effect; inconclusive = small, poorly fitted or top-dose-only effect, or another doubt; inactive = no such curve, though single readings can be large; an effect the other way counts as inactive or inconclusive. Potency is read from the fitted curve at half-maximal effect.

COC(=O)C(C(C)=O)C(NC(=O)NCc1ccccc1)c1ccccc1 (stereo not given) was read as TDP1 block -4.8%[21 µM].
Screening Cc1onc(-c2ccccc2)c1C(=O)OCC(=O)Nc1cc(S(=O)(=O)N2CCOCC2)ccc1Cl returned TDP1 cell CPT 23.1µM*, TDP1 cell noCPT 23.1µM* and TDP1 block 2.5%.
`N#CCC(=O)Nc1ccc(C(=O)NCc2ccccn2)cc1` gave ClpP mod -1.1%, TDP1 cell CPT 0.1%, TDP1 cell noCPT 6.0% and TDP1 block 0.5%.
For O=C(NCC(c1ccc2c(c1)OCO2)N1CCOCC1)c1ccc(F)cc1 (stereo not given) the results were ClpP mod -2.8%, TDP1 cell CPT -27.9%, TDP1 cell noCPT -27.9% and TDP1 block 0.0%.
COc1ccc(OC)c(Nc2ncnc3ccccc23)c1 was read as ClpP mod -0.1%, TDP1 cell CPT -20.7%, TDP1 cell noCPT -26.8% and TDP1 block 8.8%.
Screening COc1ccc(O)c(/C=N\NC(=O)CCn2nnc3ccccc32)c1 returned ClpP mod -26.6%, TDP1 cell CPT inconclusive, TDP1 cell noCPT 23.1µM* and TDP1 block -3.8%.
`Cc1cc(S(=O)(=O)NCCc2csc(-c3cccc(F)c3)n2)ccc1F` gave ClpP mod inconclusive, TDP1 cell CPT inconclusive, TDP1 cell noCPT 1.3µM* and TDP1 block 0.6%.
Screening CCN(CCCN(C)C)c1ccc(/C=C/c2ccnc3ccccc23)cc1 returned ClpP mod 1.8%, TDP1 cell CPT inconclusive and TDP1 cell noCPT 15.8µM*.
For COCC1CCN(C(=O)c2cc(COc3ccc(F)cc3F)on2)C1 (stereo not given) the results were ClpP mod 4.1%, TDP1 cell CPT -20.8%, TDP1 cell noCPT inconclusive and TDP1 block 1.1%.
Screening COc1ccc2c(c1)c(=O)c(C(=O)c1ccccc1)cn2Cc1ccc(C)cc1 returned ClpP mod -6.0%, TDP1 cell CPT inconclusive, TDP1 cell noCPT 16.4µM* and TDP1 block 2.6%.
Cc1ccccc1C(=O)Nc1ccccc1C(=O)OCc1cc(=O)n2nc(C3CC3)sc2n1 was read as ClpP mod inconclusive, TDP1 cell CPT -11.9%, TDP1 cell noCPT inconclusive and TDP1 block -1.2%.
Cc1ccc(S(=O)(=O)CCC(=O)Nc2sccc2C#N)cc1 was read as ClpP mod 0.5%, TDP1 cell CPT inconclusive, TDP1 cell noCPT 20.6µM* and TDP1 block 11.5%.
Screening CCC(CC)C(=O)N(C)c1c(C)nc2c(OCC(=O)N(C)C)cccn12 returned ClpP mod -3.8%, TDP1 cell CPT -14.6% and TDP1 cell noCPT 0.3%.
Screening CCN1CCN(c2oc(/C=C/c3ccc(OC)c(OC)c3)nc2C#N)CC1 returned ClpP mod 4.7%, TDP1 cell CPT 16.4µM*, TDP1 cell noCPT inconclusive and TDP1 block 0.0%.
CC(=O)N/C(=C/c1ccc([N+](=O)[O-])cc1)C(=O)O was read as TDP1 cell CPT 2.6% and TDP1 cell noCPT 17.9%.
`CCc1cccc2c(C(O)(c3c[nH]c4c(CC)cccc34)c3c[nH]c4c(CC)cccc34)c[nH]c12` gave ClpP mod -3.0%, TDP1 cell CPT inconclusive and TDP1 cell noCPT inconclusive.
For Cc1cc(OC(C)C(=O)N2CCN(c3ccc(F)cc3)CC2)c2c(C)cc(=O)oc2c1 (stereo not given) the results were ClpP mod -11.7%, TDP1 cell CPT inconclusive, TDP1 cell noCPT -26.1% and TDP1 block 0.6%.
For Cc1c(C(=O)NCC2COc3ccccc3O2)oc2ccc(S(=O)(=O)N(C)C3CCCCC3)cc12 (stereo not given) the results were ClpP mod -23.9%, TDP1 cell CPT inconclusive, TDP1 cell noCPT 14.6µM* and TDP1 block 4.5%.
For COc1cnc(-c2ccccc2)nc1Oc1cccc(C)c1 the results were ClpP mod 3.9%, TDP1 cell CPT inconclusive, TDP1 cell noCPT inconclusive and TDP1 block -10.3%.
For CCCCCN=C(N)N/N=C/c1c[nH]c2ccc(OC)cc12 the results were ClpP mod -7.4%, TDP1 cell CPT 2.91µM*, TDP1 cell noCPT 2.59µM* and TDP1 block -5.1%[56.1 µM].
